This note sets out measurements from the antibiotic and cytotoxicity screens of Wong et al. (2023).

The whole screen tested about 39,000 compounds, of which about 500 (1.3%) were called active. The sample as a whole holds a higher share of actives than the screen did.

For the assay, the system named is S. aureus RN4220. Description: growth inhibition call (relative growth <= 0.2). The note with it: 50 µM.
Turning to `O=C(O)CCC(=O)N1CC(=O)Nc2ccccc21`, the growth inhibition call is “inactive”.

Turning to `C[C@H](CO)N1C[C@H](C)[C@@H](CN(C)C(=O)Nc2ccc(C(F)(F)F)cc2)Oc2c(NC(=O)C3CCCCC3)cccc2C1=O`, the growth inhibition call was “inactive”. Under `C[C@@H]1CCCCO[C@H](CN(C)C(=O)CCCN(C)C)[C@@H](C)CN([C@@H](C)CO)C(=O)c2cc(NC(=O)Nc3cccc4ccccc34)ccc2O1` stands “inactive”. Under `C[C@H](CO)N1C[C@H](C)[C@@H](CN(C)C(=O)Nc2cccc3ccccc23)Oc2ccc(NC(=O)Nc3cccc4ccccc34)cc2CC1=O` stands “inactive”. Under `C[C@H]1CN([C@@H](C)CO)C(=O)c2cc(NC(=O)Nc3ccc(C(F)(F)F)cc3)ccc2O[C@H]1CN(C)Cc1ccc2c(c1)OCO2` stands “active”. With `C[C@H]1CN([C@@H](C)CO)C(=O)c2cccc(NC(=O)Nc3ccc(C(F)(F)F)cc3)c2O[C@@H]1CN(C)CC1CCCCC1`, the growth inhibition call is “inactive”. Under `COc1ccc(S(=O)(=O)N(C)C[C@H]2OCCCC[C@@H](C)Oc3ccc(NC(=O)Nc4c(C)noc4C)cc3C(=O)N([C@@H](C)CO)C[C@@H]2C)cc1` stands “inactive”; under `O=c1cc(-c2ccccc2)oc2cc(O)ccc12`, “inactive”. With `C[C@H](CO)N1C[C@H](C)[C@@H](CN(C)Cc2ccc(-c3ccccc3)cc2)Oc2c(NC(=O)c3ccncc3)cccc2C1=O`, the growth inhibition call is “inactive”. Consider `CN(C)CC(=O)N[C@H]1CC[C@H](CCNC(=O)C2CCC2)O[C@@H]1CO`, for which the growth inhibition call is “inactive”.

For the compound `COCCOC(=O)N1C(=O)[C@@]2(c3cc(C#CCNC(N)=O)ccc31)[C@H](c1ccccc1OCCO)N1[C@H](c3ccccc3)[C@H](c3ccccc3)OC(=O)[C@H]1[C@@H]2C(N)=O`, the growth inhibition call is “inactive”. Under `Cc1cc(C(=O)Nc2cccc3c2O[C@H](CN(C)C(=O)Nc2ccc4c(c2)OCO4)[C@H](C)CN([C@H](C)CO)C3=O)n(C)n1` stands “inactive”. `CC1(C)S[C@@H]2[C@H](NC(=O)C3(N)CCCCC3)C(=O)N2[C@H]1C(=O)O`: the growth inhibition call was “active”. Under `COC(=O)[C@@H]1CC(=O)O[C@H](C)C/C=C/C=C/[C@H](O)[C@H](C)C[C@H](CC=O)[C@H](O[C@H]2O[C@H](C)[C@@H](O[C@H]3C[C@@](C)(O)[C@@H](OC(=O)CC(C)C)[C@H](C)O3)[C@H](N(C)C)[C@H]2O)[C@H]1OC` stands “active”; under `CO[C@@H]1[C@@H](O[C@@H]2O[C@H](C)[C@@H](O[C@H]3C[C@@](C)(O)[C@@H](OC(=O)CC(C)C)[C@H](C)O3)[C@H](N(C)C)[C@H]2O)[C@@H](CC=O)C[C@@H](C)[C@@H](O)/C=C/C=C/CC(C)OC(=O)C[C@H]1OC(C)=O` (stereo partly specified), “inactive”; under `CN(C)C(=O)C[C@H]1C=C[C@@H](NC(=O)C2CC2)[C@H](CO)O1`, “inactive”. The same measure for `C=C[C@]1(C)C[C@@H](OC(=O)CS[C@@H]2C[C@H]3CC[C@@H](C2)N3C)[C@]2(C)[C@H](C)CC[C@]3(CCC(=O)[C@H]32)[C@@H](C)[C@@H]1O`: “active”. In the case of `C=c1ccc(C)cc1=C1NN=C(NC(=O)c2ccc(S(=O)(=O)N(CCOC)CCOC)cc2)O1`, the growth inhibition call is “inactive”. The same measure for `COc1ccc(NC(=O)Nc2ccc3c(c2)C(=O)N([C@H](C)CO)C[C@H](C)[C@@H](CN(C)C(=O)c2ccccc2)OCCCC[C@H](C)O3)cc1`: “inactive”; for `C[C@@H]1CCCCO[C@H](CN(C)C(=O)Nc2ccc(C(F)(F)F)cc2)[C@H](C)CN([C@@H](C)CO)C(=O)c2cc(NC(=O)Nc3ccc(C(F)(F)F)cc3)ccc2O1`: “inactive”; for `C[C@H](CO)N1C[C@H](C)[C@@H](CN(C)C(=O)Nc2ccccc2)OCCCC[C@H](C)Oc2ccc(NC(=O)Nc3cccc4ccccc34)cc2C1=O`: “inactive”. As to `CC1CCC(C(C)C)C(=O)C1` (stereo unspecified), the growth inhibition call is “inactive”.

On to `CNC(=O)Cn1c(=O)c2c(OC)c(C)cnc2n(C)c1=O`, for which the growth inhibition call is “inactive”. For the compound `CO[C@@H]1CN(C)C(=O)c2ccc(NC(=O)Nc3ccccc3F)cc2OC[C@@H](C)N(Cc2ccccc2C(=O)O)C[C@H]1C`, the growth inhibition call was “inactive”. Under `O=C(NO)c1cccc(C(=O)N/N=C/c2cc(I)cc(I)c2O)c1` stands “inactive”. Under `CNC[C@H]1Oc2ccc(NS(=O)(=O)c3cn(C)cn3)cc2CC(=O)N([C@H](C)CO)C[C@@H]1C` stands “inactive”; under `O=C(C[C@@H]1CC[C@@H]2[C@H](COC[C@H](O)CN2S(=O)(=O)c2ccc(Cl)cc2)O1)NCC1CCCCC1`, “inactive”; under `Cc1noc(C)c1NC(=O)Nc1cccc2c1O[C@@H](CN(C)C(=O)Nc1ccc(C(F)(F)F)cc1)[C@H](C)CN([C@@H](C)CO)C2=O`, “active”. The same measure for `C[C@H](CO)N1C[C@H](C)[C@H](CN(C)C(=O)Nc2ccc(C(F)(F)F)cc2)OCc2cnnn2CCCC1=O`: “inactive”; for `Cc1ccc(CN2CCN(CCO)CC2)o1`: “inactive”.

Regarding `C[C@@H]1CN([C@H](C)CO)C(=O)c2cccc(NC(=O)c3cnccn3)c2O[C@@H]1CN(C)S(=O)(=O)c1ccc(F)cc1`, the growth inhibition call was “inactive”. As to `Cc1ncc[nH]1`, the growth inhibition call is “inactive”.

Turning to `COc1ccc(S(=O)(=O)N(C)C[C@@H]2Oc3cc(C4=CCCC4)ccc3S(=O)(=O)N([C@@H](C)CO)C[C@H]2C)cc1`, the growth inhibition call is “inactive”. As for `O=C(N[C@@H](c1ccc(F)cc1)c1ccc2ccccc2n1)C1CCN(CCOc2ccc(F)cc2)CC1`, the growth inhibition call is “active”. The same measure for `C[C@H]1CN([C@@H](C)CO)C(=O)c2cc(NS(=O)(=O)c3cn(C)cn3)ccc2O[C@@H]1CN(C)S(=O)(=O)c1cn(C)cn1`: “inactive”. Take `O=C(O)c1ccc2ccccc2c1`: the growth inhibition call is “inactive”.

On to `COC1C=COC2(C)Oc3c(C)c(O)c4c(O)c(c(C=NN5CCN(C6CCCC6)CC5)c(O)c4c3C2=O)NC(=O)C(C)=CC=CC(C)C(O)C(C)C(O)C(C)C(OC(C)=O)C1C` (stereo unspecified), for which the growth inhibition call was “inactive”. Turning to `O=C(N[C@H]1C=C[C@H](CC(=O)N2CCOCC2)O[C@@H]1CO)c1ccc2c(c1)OCO2`, the growth inhibition call is “inactive”.

`CC1(C)S[C@@H]2[C@H](NC(=O)[C@H](N)c3ccccc3)C(=O)N2[C@H]1C(=O)OCOC(=O)[C@@H]1N2C(=O)C[C@H]2S(=O)(=O)C1(C)C`: the growth inhibition call is “active”.

Take `COc1ccc(NC(=O)N(C)C[C@@H]2OCCCC[C@H](C)Oc3ccc(NC(=O)Nc4ccc5c(c4)OCO5)cc3C(=O)N([C@@H](C)CO)C[C@@H]2C)cc1`: the growth inhibition call was “inactive”. The same measure for `CCCCc1oc2ccc(NS(C)(=O)=O)cc2c1C(=O)c1ccc(OCCCN(CCCC)CCCC)cc1`: “active”. For the compound `CCC(=C/[C@H](C)C/C=C/C(C)=C/[C@@H](C)C(=O)[C@@H](C)[C@H](O)[C@@H](C)C/C(C)=C/C(=O)O)/C=C/[C@@H]1OC(=O)C=C[C@@H]1C`, the growth inhibition call was “active”. With `Cc1ccc(NC(=O)Nc2cc(C(F)(F)F)ccc2F)cc1Nc1ccc2c(c1)NC(=O)/C2=C\c1ccc[nH]1`, the growth inhibition call was “inactive”. As for `O=C(Cn1ccc([N+](=O)[O-])n1)N1CCOCC1`, the growth inhibition call is “inactive”. Regarding `C[C@@H]1CN([C@H](C)CO)C(=O)Cc2cc(NS(C)(=O)=O)ccc2O[C@H]1CN(C)S(=O)(=O)c1cn(C)cn1`, the growth inhibition call is “inactive”. Under `C[C@H](CO)N1C[C@H](C)[C@@H](CN(C)S(C)(=O)=O)Oc2cc(-c3ccccc3F)ccc2S1(=O)=O` stands “inactive”; under `CNS(=O)(=O)c1ccc(Cl)c(C(N)=O)c1`, “inactive”; under `COC(=O)C[C@@H]1CC[C@H]2[C@@H](COC[C@@H](O)CN2S(=O)(=O)c2ccc(F)cc2)O1`, “inactive”. With `C[C@@H]1CCCCO[C@H](CN(C)S(=O)(=O)c2cn(C)cn2)[C@H](C)CN([C@H](C)CO)C(=O)c2cc(N(C)C)ccc2O1`, the growth inhibition call was “inactive”. The same measure for `CCN(CCCc1ccccc1)CCCc1ccccc1.O=C(O)CC(O)(CC(=O)O)C(=O)O`: “inactive”; for `COc1ccc(S(=O)(=O)Nc2ccc3c(c2)C(=O)N([C@H](C)CO)C[C@@H](C)[C@@H](CN(C)C(=O)NC2CCCCC2)OCCCC[C@H](C)O3)cc1`: “inactive”. With `CC(C)(Sc1cc(C(C)(C)C)c(O)c(C(C)(C)C)c1)Sc1cc(C(C)(C)C)c(O)c(C(C)(C)C)c1`, the growth inhibition call was “inactive”. On to `Nc1nnc(-c2ccno2)o1`, for which the growth inhibition call is “inactive”. Under `C[C@H](CO)N1C[C@H](C)[C@H](CN(C)Cc2ccccc2)Oc2ccc(NC(=O)Nc3ccc(C(F)(F)F)cc3)cc2C1=O` stands “active”.

For the compound `O=C(C[C@H]1C[C@@H]2c3cc(NC(=O)Nc4ccc(C(F)(F)F)cc4)ccc3O[C@@H]2[C@H](CO)O1)NCCc1ccccc1`, the growth inhibition call was “inactive”. For the compound `Cn1cncc1[C@@](N)(c1ccc(Cl)cc1)c1ccc2c(c1)c(-c1cccc(Cl)c1)cc(=O)n2C`, the growth inhibition call is “active”.
